{
  "source": "paper PMC7819943",
  "about": "“Rice protein-binding microarrays: a tool to detect cis-acting elements near promoter regions in rice”",
  "note": "In all, about 39,000 sequences were measured (“fluorescence intensity (a.u.)”: median about 4,300, highest 2% from about 39,000 on). The full list was thinned out, with the highest values kept by preference.",
  "data": [
    {"molecular_target": "T1, OsSMF1 (Oryza sativa, UniProt Q6ZLB0 1-436)", "T1 sequence": "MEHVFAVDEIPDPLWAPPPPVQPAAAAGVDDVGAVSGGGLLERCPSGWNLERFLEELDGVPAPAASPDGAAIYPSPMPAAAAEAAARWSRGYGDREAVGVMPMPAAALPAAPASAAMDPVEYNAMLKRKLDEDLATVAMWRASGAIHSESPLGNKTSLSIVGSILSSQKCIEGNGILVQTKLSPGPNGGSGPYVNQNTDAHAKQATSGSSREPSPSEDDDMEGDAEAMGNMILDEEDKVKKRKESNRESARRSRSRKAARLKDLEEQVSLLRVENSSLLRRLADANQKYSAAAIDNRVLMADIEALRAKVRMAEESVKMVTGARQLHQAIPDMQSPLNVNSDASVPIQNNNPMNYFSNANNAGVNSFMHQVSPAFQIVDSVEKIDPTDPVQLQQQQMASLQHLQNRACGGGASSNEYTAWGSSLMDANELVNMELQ", "test": "protein-binding microarray (RPBM); PBS, 2% BSA, 51.3 ng/ul salmon testes DNA, 50 uM zinc acetate, 200 nM TF, 25 C, 1 h; high values mean tight binding", "conditions": "protein: recombinant; tags: N-terminal polyhistidine and DsRed monomer fusion (pET32a); chain copies: 2; label: CyDye5-dUTP incorporated in the synthesized complementary strand; 3' TTTTT single-stranded linker to array surface; dsDNA, one strand shown", "procedure,_shortened": "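In PBS with 2% BSA, salmon testes DNA and 50 µM zinc acetate, 200 nM protein was incubated on a custom Agilent array at 25 °C for 1 h and then washed off. The array had been made double-stranded by primer extension with Cy5-dUTP and blocked with 2% BSA. The proteins were transcription factors fused N-terminally to polyhistidine and DsRed, expressed in E. coli BL21-CodonPlus and purified on Ni–NTA. The binding signal is per-feature fluorescence intensity (arbitrary units) from an Axon 4000B scanner.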", "values": [
      {"sequence": "TGTATGGGCCTTACGTCAGCACGGCCCAGTTGCTGGTTTTCGGAGTCACCTAGTGCAG", "binding signal": "17700 fluorescence intensity (a.u.)"},
      {"sequence": "TATAAGCACAATGCAGCCTAGTTGTTGCCGTGACCTGAGTCGGAGTCACCTAGTGCAG", "binding signal": "3180 fluorescence intensity (a.u.)"},
      {"sequence": "CGAACCGATGGTTGTGATTGTACGTGTCTACCTGATACGTCGGAGTCACCTAGTGCAG", "binding signal": "5940 fluorescence intensity (a.u.)"},
      {"sequence": "ATGCTAGAAAGTCTTATAACCTGAAACGGAGGTAGTAGGACGGAGTCACCTAGTGCAG", "binding signal": "65000 fluorescence intensity (a.u.)"},
      {"sequence": "TTGGCGGTGATCGAGGTTAGACATCTCACCGTCAATCTTGCGGAGTCACCTAGTGCAG", "binding signal": "3180 fluorescence intensity (a.u.)"},
      {"sequence": "CTAGTTTACATCTGCAATGTCATGATTTATTTATGGAATACGGAGTCACCTAGTGCAG", "binding signal": "19500 fluorescence intensity (a.u.)"},
      {"sequence": "TGGTGATATCAATAGGATTGGAAGAGATTTGTCAGCCTATCGGAGTCACCTAGTGCAG", "binding signal": "3450 fluorescence intensity (a.u.)"},
      {"sequence": "TACAGATCGATGCGACACTCTGACACGTTACGCTCTCTCTCGGAGTCACCTAGTGCAG", "binding signal": "6440 fluorescence intensity (a.u.)"},
      {"sequence": "CTGTTGCCTACTCCCTCCTCAATCCTGCAGAAGTTTCTGACGGAGTCACCTAGTGCAG", "binding signal": "3240 fluorescence intensity (a.u.)"},
      {"sequence": "CCTACCACTGTTGAGTAACCACGTCTTTCGACGTATGCAGCGGAGTCACCTAGTGCAG", "binding signal": "6930 fluorescence intensity (a.u.)"},
      {"sequence": "AGTGCATGCGTGTGCGCCTGCCTGCTTACTTCCATCTCGACGGAGTCACCTAGTGCAG", "binding signal": "7880 fluorescence intensity (a.u.)"},
      {"sequence": "GAAAATAAGGGAGTTTTCTGCAAAATTTGATGAATGGAAGCGGAGTCACCTAGTGCAG", "binding signal": "3230 fluorescence intensity (a.u.)"},
      {"sequence": "GCATAGGAAGGTGACATGGCATATCCATGTGGCGATTTTGCGGAGTCACCTAGTGCAG", "binding signal": "7280 fluorescence intensity (a.u.)"},
      {"sequence": "TTGAACCAACACTATATCATACACCTAGTCACCTACTCCTCGGAGTCACCTAGTGCAG", "binding signal": "4770 fluorescence intensity (a.u.)"},
      {"sequence": "ATATACATATACATATATATACACACACACGTATACATAGCGGAGTCACCTAGTGCAG", "binding signal": "4840 fluorescence intensity (a.u.)"},
      {"sequence": "CAGTCAGTCAGTAGGTTCCCAGAATTTTCTCCCTGCAAACCGGAGTCACCTAGTGCAG", "binding signal": "50200 fluorescence intensity (a.u.)"},
      {"sequence": "TGGAGCTAGTCAAGTAGACAGATCATACTATTCCCCAATTCGGAGTCACCTAGTGCAG", "binding signal": "4150 fluorescence intensity (a.u.)"},
      {"sequence": "GACCCTGCCGCCCTCCATTTGGGCGGCAAGCTGACGTGGCCGGAGTCACCTAGTGCAG", "binding signal": "32700 fluorescence intensity (a.u.)"},
      {"sequence": "CTCCATCTCGCAGTCGCAGTGCCAGCTAAGGCCTTGTACACGGAGTCACCTAGTGCAG", "binding signal": "3240 fluorescence intensity (a.u.)"},
      {"sequence": "GTGAGAACTGAGAGGAGCGTCGGAAGAAGACCGGAAGAAGCGGAGTCACCTAGTGCAG", "binding signal": "4580 fluorescence intensity (a.u.)"},
      {"sequence": "AACCACGTATGCGCCACGTCATCCAAAACCGCCTTCAAAACGGAGTCACCTAGTGCAG", "binding signal": "14400 fluorescence intensity (a.u.)"},
      {"sequence": "TCTACTGCAATTAGTTGATTCAGCTAGTAGCAAACATAATCGGAGTCACCTAGTGCAG", "binding signal": "54800 fluorescence intensity (a.u.)"},
      {"sequence": "GTGCCTGACAATCCTACAGGTGAAATCAACCCCTTTCATCCGGAGTCACCTAGTGCAG", "binding signal": "40800 fluorescence intensity (a.u.)"},
      {"sequence": "GGGGATGGGGATTCGATGTGTCTATGCGTGGGCCCTGGTTCGGAGTCACCTAGTGCAG", "binding signal": "3860 fluorescence intensity (a.u.)"},
      {"sequence": "CCCACCACACACCCGGCCCCACATGTCATCCACCCATCCACGGAGTCACCTAGTGCAG", "binding signal": "4500 fluorescence intensity (a.u.)"},
      {"sequence": "AACTCCGAGCGTTGCTATGGGAGTTCCGTAAAATAGTAATCGGAGTCACCTAGTGCAG", "binding signal": "39300 fluorescence intensity (a.u.)"},
      {"sequence": "GAGCCGAGACTGAGAGAGAGATCGGCGCCGGCTGTGAACGCGGAGTCACCTAGTGCAG", "binding signal": "48100 fluorescence intensity (a.u.)"},
      {"sequence": "TAAACGCAAATTCTATATCACAACCACGTAAGTTTAGTAGCGGAGTCACCTAGTGCAG", "binding signal": "3870 fluorescence intensity (a.u.)"},
      {"sequence": "ATACGATACCATAGGTATGTCAGCATGATATATATGTACTCGGAGTCACCTAGTGCAG", "binding signal": "3890 fluorescence intensity (a.u.)"},
      {"sequence": "ACCCACACACCCACACCCACACGTCAAAGACCCACGGTTTCGGAGTCACCTAGTGCAG", "binding signal": "3160 fluorescence intensity (a.u.)"},
      {"sequence": "TCACGCTGACCAAACACCATCTGTTATTCTGTTTGTTTGTCGGAGTCACCTAGTGCAG", "binding signal": "3640 fluorescence intensity (a.u.)"},
      {"sequence": "CATATTATAAAATGTTGTGCTAATTATTATCGGTGTATATCGGAGTCACCTAGTGCAG", "binding signal": "22300 fluorescence intensity (a.u.)"},
      {"sequence": "TTAGTGAACGGTGCAACGCGTCAAGGACGAGTCAACGCGCCGGAGTCACCTAGTGCAG", "binding signal": "4850 fluorescence intensity (a.u.)"},
      {"sequence": "TTCTTTCATCAATTACTAGGCCTAGATGGGTAATTTTGGTCGGAGTCACCTAGTGCAG", "binding signal": "3200 fluorescence intensity (a.u.)"},
      {"sequence": "ATGATAACTTTTATGGTTTTGGCCGTCTGGGGATCGGAATCGGAGTCACCTAGTGCAG", "binding signal": "65500 fluorescence intensity (a.u.)"},
      {"sequence": "GATAAATATAGGAATGTTTATAATACTAAATTAATTTAATCGGAGTCACCTAGTGCAG", "binding signal": "28300 fluorescence intensity (a.u.)"},
      {"sequence": "GCTGCACGGCCGCGGCGTGGCGCTGACGGCGACGGTGAGGCGGAGTCACCTAGTGCAG", "binding signal": "5740 fluorescence intensity (a.u.)"},
      {"sequence": "TAGCTCGTACTCCTACATCGTAGCCACCGCGCCTCCCATGCGGAGTCACCTAGTGCAG", "binding signal": "3640 fluorescence intensity (a.u.)"},
      {"sequence": "GAGAAAGGGTGTTGACGTGGCATCCTGACATGTGGGGTCCCGGAGTCACCTAGTGCAG", "binding signal": "15100 fluorescence intensity (a.u.)"},
      {"sequence": "TAGATTGCTTTTCAGTGAAACTACGTGCACATATGCATGCCGGAGTCACCTAGTGCAG", "binding signal": "3250 fluorescence intensity (a.u.)"},
      {"sequence": "AGCAAAATCTACGCGATGACGCCACGTGACATGACATCGCCGGAGTCACCTAGTGCAG", "binding signal": "5840 fluorescence intensity (a.u.)"},
      {"sequence": "GTGTGCTGTGTGTGGTCTGAGATGATGTGTACTGCTGCTACGGAGTCACCTAGTGCAG", "binding signal": "3950 fluorescence intensity (a.u.)"},
      {"sequence": "TACTTTATATAGATGTTCAAACATTCGATATGACATGCTGCGGAGTCACCTAGTGCAG", "binding signal": "45300 fluorescence intensity (a.u.)"}
    ]}
  ]
}
